# Measured values reported in PubChem BioAssay (NCATS).
# Inconclusive results are not listed. Where a call stands in place of a potency, no number is given. Values without a mark were called inactive. The source made the active and inactive calls. The call rests on the fitted dose curve; in most records, active means well fitted curve in the direction sought with a large enough effect; inconclusive means small, poorly fitted or top-dose-only effect, or another doubt; inactive means no such curve, though single readings can be large; an effect the other way counts as inactive or inconclusive.
# Legend:
# [1] = tested on: SKOV3; experiment: Primary qHTS to identify gynecologic anti-cancer compounds using libraries of approved drugs and bioactive compounds (AID 1345084); details: Gynecologic cancer cell panel viability, ATPlite luminescence, 48 h; series mostly up to 57.5 µM; further: nearly all actives have a fitted effect of over 55% in size; further: potency means the concentration at half of the fitted maximal effect
# Summary of the method: (§1)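 Cell viability after 48 h drug treatment, ATPlite luminescence readout; five doses.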
# [2] = tested on: Tov-21-G; experiment: as above; details: Gynecologic cancer cell panel viability, ATPlite luminescence, 48 h; series mostly up to 57.5 µM
# Summary of the method: as §1
# [3] = tested on: Tov112D; experiment: as above; details: Gynecologic cancer cell panel viability, ATPlite luminescence, 48 h; series mostly up to 57.5 µM
# Summary of the method: as §1
# [4] = qHTS assay to identify inhibitors of the type 1 interferon - major histocompatibility complex class I in skeletal muscle: Counter screen cell viability and HiBit confirmation (AID 1347412); details: iHSKM muscle cells + IFN-b, HiBiT or CellTiter-Glo, 24 h; for activity change, negative = inhibition: at 45.9 µM (top of the series); further: potency means the concentration at half of the fitted maximal effect; on all read-outs here: nearly all actives have a fitted effect of over 60% in size
# Summary of the method: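 Duplicate plates, pinned identically: one read for HiBiT-tagged endogenous HLA-B luminescence, the other for ATP-content viability via CellTiter Glo. Cells were genome-engineered human myoblasts given 4 ng/ml IFN-b; compounds 12-pt, 1:3 from 46 uM final; 24 hr exposure.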
# [5] = Drug repurposing screens with cells derived from glioblastoma tumor samples (AID 1345199); details: GBM patient neurospheres viability, ATP luminescence, 48 h; further: nearly all actives have a fitted effect of over 40% in size
# Summary of the method: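 Four patient lines of CD133+ GBM neurospheres were screened at several concentrations; hits were retested in those lines plus three slower-growing GBM lines, using 48-hour treatment and ATP-based viability.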
compound,measurement,setting,value
NCC(CNc1nc(Nc2cccc(NC(=O)N3CCCC3)c2)ncc1I)C(=O)c1cccs1 (centres undefined),Potency,[1],inactive
same,Potency,[2],inactive
same,Potency,[3],inactive
CN1CCN(C2=Nc3ccccc3Nc3ccc(OS(=O)(=O)C(F)(F)F)cc32)CC1,Potency,[1],inactive
same,Potency,[2],inactive
same,Potency,[3],inactive
COc1ccc([C@H]2OC[C@H]3O[C@@H](O[C@H]4[C@@H]2NC[C@@H]4O)[C@H](O)[C@H]3O)cc1,Potency,[1],3.98 µM (active)
same,Potency,[2],2.82 µM (active)
same,Potency,[3],5.62 µM (active)
Cc1cc(OCCCS(C)(=O)=O)cc(C)c1-c1cccc(COc2ccc(C3=CC(=O)NS3=O)cc2)c1 (centres undefined),Potency,[1],inactive
same,Potency,[2],inactive
same,Potency,[3],inactive
Cc1nc(C#Cc2ccnc(Cl)c2)c(C)n1-c1ccc(OC(F)(F)F)cc1,Potency,[1],inactive
same,Potency,[2],inactive
same,Potency,[3],inactive
CC(C)=CCc1cc2c(cc1O)OC[C@H]1c3ccc(O)cc3O[C@@H]21,Potency,[1],inactive
same,Potency,[2],inactive
same,Potency,[3],inactive
C=C(C)C(=O)O[C@H]1/C(C=O)=C\CC/C(CO)=C/[C@H]2OC(=O)C(=C)[C@@H]2[C@@H]1OC,Potency,[1],inactive
same,Potency,[2],inactive
same,Potency,[3],inactive
C=C1CC2OC(=O)C(=C)C2C(OC(=O)/C(C)=C\C)CC2(C)OC1=CC2=O (centres undefined),Potency,[1],11.2 µM (active)
same,Potency,[2],11.2 µM (active)
same,Potency,[3],inactive
C=CC(=O)N1CC(N2CCN(C(=O)CNc3cc(C4CC4)c(Cl)cc3O)CC2)C1,Potency,[1],inactive
same,Potency,[2],inactive
same,Potency,[3],inactive
CN[C@@H]1[C@H](O[C@H]2[C@H](O[C@@H]3[C@@H](O)[C@H](O)[C@@H](N=C(N)N)[C@H](O)[C@H]3N=C(N)N)O[C@@H](C)[C@]2(O)CO)O[C@@H](CO)[C@H](O)[C@H]1O,Potency,[1],inactive
same,Potency,[2],inactive
same,Potency,[3],inactive
CCCCCCOC(=O)/N=C(\N)c1ccc(NCc2nc3cc(C(=O)N(CCC(=O)OCC)c4ccccn4)ccc3n2C)cc1,Potency,[1],inactive
same,Potency,[2],inactive
same,Potency,[3],inactive
C=C1C(=O)OC2CC(C)C(CCC(C)=O)=CCC12 (centres undefined),Potency,[1],inactive
same,Potency,[3],inactive
OC(c1ccc(-c2ccc(CN3CCN(Cc4ccncc4)CC3)cc2)c(F)c1)(C(F)(F)F)C(F)(F)F,Potency,[1],inactive
same,Potency,[2],inactive
same,Potency,[3],inactive
same,"activity change, negative = inhibition",[4]; HiBiT,-18.6%
same,"activity change, negative = inhibition",[4]; Viability,-8.6%
C/C(=C\Cc1c(O)c(Cl)c(C)c(C=O)c1O)CC/C=C(\C)[C@H]1CC(=O)C(C)(C)O1,Potency,[1],inactive
same,Potency,[3],inactive
COC(C)(C)CCn1nc(Nc2c(C)cccc2C)c2cnc(Nc3ccc(OCCN4CCCC4)c(F)c3)nc21,Potency,[1],15.8 µM (active)
same,Potency,[2],1.78 µM (active)
same,Potency,[3],inactive
same,Potency,[4]; HiBiT,15.7 µM (active)
CC1(C)CN(C(=O)c2ccc(-c3cccc4nc(NC(=O)C5CC5)nn34)cc2)C1,Potency,[1],inactive
same,Potency,[2],inactive
same,Potency,[3],inactive
same,Potency,[4]; HiBiT,7.87 µM (active)
same,"activity change, negative = inhibition",[4]; Viability,3.01%
Fc1ccc(N2CCN(CCC3OCCc4ccccc43)CC2)cc1 (centres undefined),Potency,[1],inactive
same,Potency,[2],inactive
same,Potency,[3],inactive
CC12CCC3C1C(c1c(cc(O)c(C(=O)c4ccccc4)c1O)O2)C3(C)C (centres undefined),Potency,[1],inactive
same,Potency,[2],inactive
same,Potency,[3],inactive
C=C1CC[C@@H](O)[C@]2(C)CC[C@H]3C(=C)C(=O)O[C@@H]3[C@@H]12,Potency,[1],inactive
same,Potency,[2],inactive
same,Potency,[3],inactive
C1=C/COCc2cc(ccc2OCCN2CCCC2)Nc2nccc(n2)-c2cccc(c2)COC/1,Potency,[1],8.91 µM (active)
same,Potency,[2],10 µM (active)
same,Potency,[3],11.2 µM (active)
same,Potency,[4]; HiBiT,3.52 µM (active)
CC(=O)O[C@@H]1[C@@H](OC(C)=O)[C@H](C)O[C@@H](O[C@H]2[C@@H]3C=CO[C@@H](O[C@@H]4O[C@H](CO)[C@@H](O)[C@H](O)[C@H]4O)[C@@H]3[C@@]3(CO)O[C@@H]23)[C@@H]1OC(=O)/C=C/c1ccccc1,Potency,[1],inactive
same,Potency,[3],inactive
CC1(C)CC[C@]2(C(=O)O)[C@H](O)C[C@]3(C)C(=CCC4[C@@]5(C)CC[C@H](O[C@@H]6O[C@H](CO[C@@H]7OC[C@H](O)[C@H](O)[C@H]7O[C@@H]7OC[C@H](O)[C@H](O)[C@H]7O)[C@@H](O)[C@H](O)[C@H]6O)C(C)(C)C5CC[C@]43C)[C@@H]2C1 (some centres undefined),"activity change, negative = cytotoxicity",[1],13.8% [at 11.6 µM]
same,"activity change, negative = cytotoxicity",[2],4.39% [at 11.6 µM]
same,"activity change, negative = cytotoxicity",[3],15.2% [at 11.6 µM]
O=C(Nc1ccc(-c2ccnc(Nc3ccc(N4CCOCC4)cc3)n2)cc1)C1CCCN1 (centres undefined),Potency,[1],inactive
same,Potency,[3],inactive
CCCC(CCC)C(=O)NCc1ccc2c(cnn2-c2ccccc2OC)c1,Potency,[1],inactive
same,Potency,[2],inactive
same,Potency,[3],inactive
CCC[C@@]1(CCc2ccccc2)CC(O)=C([C@H](CC)c2cccc(NS(=O)(=O)c3ccc(C(F)(F)F)cn3)c2)C(=O)O1,Potency,[1],inactive
same,Potency,[2],inactive
same,Potency,[3],inactive
same,"activity, negative = cell killing","[5]; at 45.9 µM (top of the series), tumour line B",-17%
same,"activity, negative = cell killing","[5]; at 45.9 µM (top of the series), tumour line D",-1.26%
same,"activity, negative = cell killing","[5]; at 46.1 µM (top of the series), tumour line C",-12.2%
CC(C)CCCCC(=O)N[C@@H](CO)C(=O)N[C@@H](CC(C)C)C(=O)[C@@]1(CO)CO1,Potency,[1],inactive
same,Potency,[3],inactive
CN(C)c1cccc(Oc2cnc(Nc3cccc(O)c3)nc2)c1,Potency,[1],inactive
same,Potency,[3],inactive
